Source: PubChem BioAssay (several laboratories)
This is a sample that favours compounds with a hit; in the whole collection about 2.8% have one here.
B2AR ag: activates human beta-2 adrenergic receptor causing internalization. P07550. Am2.2-beta2AR cells, FAP receptor internalization, flow cytometry. response, % (concentration not given with the values). hit rate 0.43% among 340,000;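 active means response above a set limit, near 3 SD of response in nonfluorescent compounds, cut at about 42% in these data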
Target sequence (P07550 whole entry, looked up): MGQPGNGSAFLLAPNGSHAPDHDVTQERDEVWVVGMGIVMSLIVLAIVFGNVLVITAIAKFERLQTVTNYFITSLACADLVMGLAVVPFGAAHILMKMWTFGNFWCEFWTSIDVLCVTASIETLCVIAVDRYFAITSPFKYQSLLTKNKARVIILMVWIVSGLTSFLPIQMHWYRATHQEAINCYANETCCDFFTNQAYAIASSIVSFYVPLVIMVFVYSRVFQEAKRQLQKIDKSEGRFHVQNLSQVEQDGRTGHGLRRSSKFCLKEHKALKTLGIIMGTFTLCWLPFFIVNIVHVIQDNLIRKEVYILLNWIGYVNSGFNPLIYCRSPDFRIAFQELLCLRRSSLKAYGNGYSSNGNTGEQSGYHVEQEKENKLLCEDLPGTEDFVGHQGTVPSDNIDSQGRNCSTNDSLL
KKLEB cytotox: CF airway cell cytotoxicity counter-screen; KKLEB CF airway cells viability, ATPlite luminescence, overnight; active compounds read low; cells stimulated with P. aeruginosa culture filtrate; activity change (cytotoxicity), % at 5 µM; hit rate 0.36% among 360,000; AID 602141;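 active means corrected activity change at or below -50% at 5 µM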
HIF-2a block: inhibitors of HIF-2a; 786-0 RCC cells HIF-2a reporter, luciferase luminescence, overnight; inhibition, % at 18.8 µM; hit rate 0.72% among 360,000; AID 624352;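 active means inhibition of the luminescence signal of 40% or more relative to plate controls, in a single-dose primary screen at 18.75 µM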
Peg3 promoter: reduces Peg3 promoter-driven luciferase expression in HeLa. hit rate 1.7% among 360,000. HeLa PEG-Prom luciferase reporter, luminescence, overnight. inhibition, % at 20 µM;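 active means inhibition of at least 50% at 20 µM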
MITF TRPM1 inh: inhibitors of MITF-driven TRPM1 promoter in melanoma cells; SK-MEL-5 TRPM1 promoter luciferase, 24 h; inhibition, % at 12.5 µM; hit rate 0.83% among 330,000;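 active means mean inhibition across replicates of 60% or more, whatever share of single replicates reaches that level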
CF NFkB inh: cystic fibrosis NF-kB activation inhibition; inhibition, % at 5 µM; AID 588850; hit rate 0.86% among 360,000; KKLEB NF-kB-GFP reporter, PAF-induced, GFP fluorescence overnight;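 active means at least 50% inhibition at 5 µM, scaled per plate between neutral and stimulator controls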;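 further: PAF is a Pseudomonas aeruginosa culture filtrate used as stimulus; plate controls were PAF-stimulated DMSO wells for no effect and unstimulated DMSO wells for full effect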
Numbers without * were called inactive; ! = not active in a repeat.

Screening Cc1cc(C(=O)N/N=C/c2ccc([N+](=O)[O-])s2)n[nH]1 returned B2AR ag 13, KKLEB cytotox 0, HIF-2a block 26, Peg3 promoter -20, MITF TRPM1 inh 70* and CF NFkB inh -6.
For COC(=O)c1cnn(-c2nc(OC)cc(OC)n2)c1C the results were B2AR ag -1, KKLEB cytotox 16, HIF-2a block 2, Peg3 promoter -5, MITF TRPM1 inh -12 and CF NFkB inh -26.
O=C(NC1CCCCCC1)c1c2c(nc3ccccc13)CCN(Cc1ccccc1)C2 was read as B2AR ag 5, KKLEB cytotox -14, HIF-2a block 4, Peg3 promoter 10, MITF TRPM1 inh 7 and CF NFkB inh 10.
For C=CCOc1c(/C=N\NC(N)=O)cccc1OC the results were B2AR ag 2, KKLEB cytotox 6, HIF-2a block 23, Peg3 promoter 12, MITF TRPM1 inh 7 and CF NFkB inh -5.
O=C1c2ccc(Oc3cccc([N+](=O)[O-])c3)cc2C(=O)N1c1ccccn1 was read as B2AR ag 2, KKLEB cytotox 7, HIF-2a block 15, Peg3 promoter 8, MITF TRPM1 inh 4 and CF NFkB inh -9.
For O=C1NC[C@@H](CCCCN2C[C@H](Cc3ccccc3)N(CC3CCCCC3)C(=O)C2=O)N(Cc2ccccc2)C1=O the results were HIF-2a block 3.
`Cc1ccc(S(=O)(=O)N2[C@H](CC(=O)c3ccccc3)OC[C@@H]2C(C)C)cc1` gave HIF-2a block -13.
Screening Cc1ccccc1CN1C(=O)c2ccccc2Sc2ccc(C(=O)NCCN3CCOCC3)cc21 returned B2AR ag 3, KKLEB cytotox -6, HIF-2a block 19, Peg3 promoter -13, MITF TRPM1 inh 5 and CF NFkB inh -34.
Screening CN1C2CCC1/C(=C\c1ccc(F)cc1)C(=O)/C2=C/c1ccc(F)cc1 returned B2AR ag 1, KKLEB cytotox 0, HIF-2a block 82*, Peg3 promoter 18, MITF TRPM1 inh 26 and CF NFkB inh -37.
Screening CCOC(=O)[C@]12CCCC=C1N(Cc1ccc3c(c1)OCO3)C(=O)[C@H](CC(=O)NCC1CCCCC1)C2 returned HIF-2a block -9.
For COc1cccc(NC(=O)CN2CCC(NC(=O)c3ccccc3C)CC2)c1 the results were KKLEB cytotox 14, HIF-2a block -2, Peg3 promoter -8 and CF NFkB inh -22.
`CCN(CC)c1ccc(-c2c(C#N)c(N)nc(OC)c2C#N)cc1` gave B2AR ag -7, KKLEB cytotox -22, HIF-2a block 12, Peg3 promoter 53*, MITF TRPM1 inh 5 and CF NFkB inh 12.
`CCOC1=C2CN(S(=O)(=O)c3ccc(C)cc3)[C@@H](c3cccc4ccccc34)C[C@H]2[C@H]2C(=O)N(c3ccccc3)C(=O)[C@H]2C1` gave KKLEB cytotox 16, HIF-2a block 14, Peg3 promoter 8 and CF NFkB inh -19.
`CCCCNC(=S)N(C)/N=C/c1c(C)[nH]c2ccccc12` gave B2AR ag -1, KKLEB cytotox 2, HIF-2a block 15, Peg3 promoter 5, MITF TRPM1 inh 13 and CF NFkB inh 4.
Screening COc1ccc2nc(NC(=O)C3CCN(S(=O)(=O)c4cccc5nsnc45)CC3)sc2c1 returned B2AR ag 24, KKLEB cytotox -6, HIF-2a block 18, Peg3 promoter 81*, MITF TRPM1 inh 74* and CF NFkB inh 44.
`C#CCOCCOCCOCCNc1nc(N2CCN(C(=O)CCCCCCCCCCNC(=O)[C@@H](CCSC)n3cc(CCO)nn3)CC2)nc(N2CCN(C(=O)CCCCCCCCCCNC(=O)[C@@H]([C@H](C)O)n3cc(C)nn3)CC2)n1` gave B2AR ag 9, KKLEB cytotox 16, HIF-2a block -3, Peg3 promoter -42, MITF TRPM1 inh 27 and CF NFkB inh -4.
Screening O=Nc1c2cc3ccccc3[nH]c-2c2ccccc12 returned B2AR ag 2, KKLEB cytotox -4, HIF-2a block -140, Peg3 promoter -263, MITF TRPM1 inh -15 and CF NFkB inh -38.
`CCOc1ccc(CCN2C(=S)N([C@@H](CC(C)C)CN3CCCC3CN3C(=S)NC[C@@H]3Cc3ccc(O)cc3)C[C@@H]2Cc2ccc(O)cc2)cc1` (stereo partly drawn) gave B2AR ag 15, KKLEB cytotox -7, HIF-2a block -48, Peg3 promoter 87*, MITF TRPM1 inh 15 and CF NFkB inh 40.
Screening Nc1c(N(CCC2=CCCCC2)C(=O)COc2ccc(F)cc2)c(=O)[nH]c(=O)n1Cc1ccccc1 returned B2AR ag -3, KKLEB cytotox -8, HIF-2a block 0, Peg3 promoter 97*, MITF TRPM1 inh 92* and CF NFkB inh 11.
For O=C(CS(=O)c1ccc(C(F)(F)F)cc1[N+](=O)[O-])Oc1ccccc1 (stereo not drawn) the results were B2AR ag 98*, KKLEB cytotox -38, HIF-2a block 21, Peg3 promoter 80*, MITF TRPM1 inh 88* and CF NFkB inh 57*.
COc1cc(NC(=O)c2ccc(-c3cccc([N+](=O)[O-])c3)o2)ccc1NC(=O)C(C)C was read as B2AR ag 11, KKLEB cytotox 7, HIF-2a block -2, Peg3 promoter 78*, MITF TRPM1 inh -4 and CF NFkB inh -72.
O=C(Nc1ccc(Br)c(C(F)(F)F)c1)c1ccc(C(F)(F)F)cc1 was read as B2AR ag 32, KKLEB cytotox -69*, HIF-2a block -274, Peg3 promoter -48 and CF NFkB inh 65*.
Screening Cc1ccc(NCC(=O)N/N=C\c2ccc([N+](=O)[O-])o2)cc1 returned B2AR ag 10, KKLEB cytotox 4, HIF-2a block -9, Peg3 promoter 2, MITF TRPM1 inh 68* and CF NFkB inh -19.
For CC(C)(C)c1ccc(C(=O)N2CCC2(C)C(=O)Nc2cccc3ncccc23)cc1 (stereo not drawn) the results were KKLEB cytotox -1, HIF-2a block 15, Peg3 promoter 5 and CF NFkB inh 8.
Cc1cc(N)ccc1NC(=O)c1ccccc1 was read as B2AR ag 1, KKLEB cytotox -3, HIF-2a block 14, Peg3 promoter 1, MITF TRPM1 inh 0 and CF NFkB inh 3.
CC[C@@H](C)[C@H](NC(=O)OC(C)(C)C)c1nnc(S(=O)(=O)Cc2cc(C)ccc2C)o1 was read as B2AR ag 11, KKLEB cytotox -19, HIF-2a block -67, Peg3 promoter 105*, MITF TRPM1 inh 54 and CF NFkB inh 72*.
CC(C)CC1C(=O)N(Cc2cn(CCC3OCCO3)nn2)CCS(=O)(=O)N1Cc1ccc(-c2ccc(F)nc2)cc1 (stereo not drawn) was read as KKLEB cytotox 0, HIF-2a block 1, Peg3 promoter 21 and CF NFkB inh 13.
For Cc1ccc(CN(Cc2cc3cccc(C)c3[nH]c2=O)C(=S)NCCCN(C)C)cc1 the results were B2AR ag 15, KKLEB cytotox -8, HIF-2a block 11, Peg3 promoter 87*, MITF TRPM1 inh -6 and CF NFkB inh 14.
O=C(/C=C/c1ccc([N+](=O)[O-])cc1)Nc1ncc([N+](=O)[O-])s1 was read as B2AR ag 16, KKLEB cytotox -52*, HIF-2a block -78, Peg3 promoter -29, MITF TRPM1 inh 42 and CF NFkB inh 38.
